Where “and” joins values, the source holds several entries; their conditions need not be identical. Equal entries are not always repeated. In all, about 16,000 compounds went through this assay and about 5,800 (36%) were called active. Another 23% or so got no clear call; they are omitted. The list shows a part of the results. Unmarked numbers belong to inactive results. The call rests on the fitted dose curve; in most records, active means well fitted curve in the direction sought with a large enough effect; inconclusive means small, poorly fitted or top-dose-only effect, or effect the other way; inactive means no such curve, though single readings can be large or run the other way.
Target: Cytochrome P450 2C19 (Homo sapiens) (UniProt P33261)
Experiment: Cytochrome panel assay with activity outcomes
Conditions: recombinant CYP, pro-luciferin dealkylation, luminescence, p450-cyp2c19; series mostly up to 57.1 µM
On the % scale 0 is the no-effect control and ±100 the full control effect.

Chain of Cytochrome P450 2C19 (Homo sapiens) (P33261 whole entry, looked up): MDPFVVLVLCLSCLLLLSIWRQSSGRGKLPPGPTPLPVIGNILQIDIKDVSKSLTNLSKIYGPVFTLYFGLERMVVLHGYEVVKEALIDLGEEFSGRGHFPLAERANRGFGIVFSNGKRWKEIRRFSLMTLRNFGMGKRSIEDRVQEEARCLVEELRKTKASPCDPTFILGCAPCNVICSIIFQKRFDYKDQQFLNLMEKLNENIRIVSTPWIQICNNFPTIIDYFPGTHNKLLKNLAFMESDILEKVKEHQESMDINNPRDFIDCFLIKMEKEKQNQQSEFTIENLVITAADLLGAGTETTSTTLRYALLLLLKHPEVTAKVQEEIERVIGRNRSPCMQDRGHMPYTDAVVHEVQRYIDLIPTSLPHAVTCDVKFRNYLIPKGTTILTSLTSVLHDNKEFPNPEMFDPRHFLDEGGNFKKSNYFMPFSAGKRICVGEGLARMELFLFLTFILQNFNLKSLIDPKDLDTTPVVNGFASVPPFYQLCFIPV

SMILES	AC50	activity, negative = inhibition
COc1ccc2c(c1)c(CC(=O)O)c(C)n2Cc1ccc(Cl)cc1	10 µM (active)	
Cc1ccccc1OCC(=O)NC(=S)Nc1ccc(N2CCOCC2)c(Cl)c1	inactive	
O=C(COc1ccc(Cl)cc1Cl)N/N=C/CCc1ccccc1	2 µM (active)	
COc1ccc2c(c1)Cc1sc(NC(=O)c3ccco3)nc1-2	14.1 µM (active)	
COCCn1c(=O)c(-c2ccccc2)nc2cnc(Nc3ccccc3)nc21	inactive	
CN(C)CCN(Cc1cccs1)c1ccccn1	inactive	
c1ccc(Nc2ncnc3ccc(-c4cccnc4)cc23)cc1	inactive	
COC(=O)N1CCC2(CCCN(Cc3ccccc3OC)C2)CC1	inactive	
O=C(Nc1cccc(-c2cn3cccnc3n2)c1)c1ccco1	inactive	
O=C(N/N=C/c1ccc(O)cc1)c1csc2ccccc12	14.1 µM (active)	
O=C1C[C@@H](O)[C@@H](O)[C@H]2[C@@H]3C(=O)N(C[C@@H]4CCCO4)C(=O)[C@@H]3CC[C@H]12		43.9% [at 11.4 µM] and 16.6% [at 11.4 µM]
Cc1sc(NC(=O)C(C)C)c(C(=O)Nc2ccccc2)c1C	3.55 µM (active)	
Cc1ccc(C(=O)Nc2ccccc2Oc2ccccc2)cc1[N+](=O)[O-]	3.16 µM (active)	
COc1ccc(CCN2C(=NC(=O)CCC(=O)O)SC3CS(=O)(=O)CC32)cc1 (configuration not stated)	14.1 µM (active)	
O=C(O)c1cc2cc(Cl)ccc2oc1=O	inactive	
O=C(COc1ccc(Br)cc1)N1CCC(c2ccccc2)C1 (configuration not stated)	1.12 µM (active)	
CNc1ncnc2c1ncn2[C@@H]1O[C@H](CO)[C@@H](O)[C@@H]1O	inactive	
O=C(NCC1CCCO1)/C(=C\c1ccco1)NC(=O)c1ccccc1 (configuration not stated)	inactive	
CC(=O)O[C@]1(C(C)=O)CC[C@@H]2[C@@H]3C=C(Cl)C4=CC(=O)[C@H]5C[C@@H]5[C@]4(C)[C@H]3CC[C@]21C	inactive	
O=C(Nc1ccc2c(c1)OCCO2)C1CCN(C(=O)c2ccccc2)CC1	22.4 µM (active)	
NC(N)=NC[C@@H]1COC2(CCCCC2)O1	inactive	
CN(C)c1ncc2nc(-c3ccccc3)c(=O)n(CCc3ccccc3)c2n1	inactive	
COc1ccccc1CN1CCCC2(CCN(C(=O)c3csnn3)CC2)C1	inactive	
Cc1nc(SCc2cccc(Oc3ccccc3)c2)n[nH]1	5.01 µM (active)	
CN(C)c1ncc2nc(-c3ccc(Cl)cc3)c(=O)n(Cc3cccs3)c2n1	inactive	
COC(=O)[C@H]1C[C@@H]1[C@H](NC(=O)c1cc(C)on1)c1ccccc1	20 µM (active)	

SMILES	AC50	activity, negative = inhibition
CC(=O)c1cnc2cc(C)nn2c1C	inactive	
Cc1ccc(SCc2ccc(C(=O)NCc3ccncc3)cc2)cc1	0.355 µM (active)	
Cc1ccc(C2Nc3ccccc3C(=O)N2Cc2ccco2)cc1 (configuration not stated)	2.82 µM (active)	
COc1ccc(N2CCN(C(=N)/C(C(C)=O)=C(\C)O)CC2)cc1	inactive	
COC(=O)N1CCC2(CCN(C(=O)NC(C)C)CC2)CC1	inactive	
CCN1CCN(c2nn3c(=O)c4ccccc4nc3c3ccccc23)CC1	inactive	
Cn1cccc1C(=O)N1CCC2(CC1)CCN(C(c1ccccc1)c1ccccc1)CC2	inactive	
COC(=O)[C@H](C)NC(=O)[C@@H](C)CO		35.5% [at 11.4 µM]
CNc1nc(-c2ccccc2C)nc2ccccc12	10 µM (active)	
N#Cc1ccc(CN2CCCC3(CCN(C(=O)c4cccc(F)c4)CC3)C2)cc1	inactive	
Cc1cccc(-c2nsc(SCC(=O)Nc3nccs3)n2)c1	1.78 µM (active)	
C=CCn1c(C(C)NC(=O)c2ccccc2)n[nH]c1=S (configuration not stated)	5.01 µM (active)	
O=C(c1cnccn1)N1CCC2(CC1)CCN(c1ncccn1)CC2	inactive	
CCC(=O)c1ccc2c(c1)N(CCCN(C)C)c1ccccc1S2	inactive	
CN(C)[C@@H]1C(=O)C(C(N)=O)=C(O)[C@]2(O)C(=O)C3=C(O)c4c(O)ccc(Cl)c4[C@H](O)[C@H]3C[C@@H]12	inactive	
CN1Cc2c(N)cccc2[C@H](c2ccccc2)C1	inactive	
CCOC(=O)NNC1CC(=O)N(c2ccc(OC)cc2)C1=O (configuration not stated)	inactive	
CCCCCCc1c(C[C@H](N)C(=O)O)o[nH]c1=O	inactive	
CC(=O)N1CCC2(CCCN(Cc3ccccc3)C2)CC1	inactive	
CC(=O)Nc1sc2c(c1CN1CCN(C)CC1)CCCC2	6.31 µM (active)	
Cc1ccnc(NS(=O)(=O)c2ccc(N)cc2)n1	inactive	
Cc1ccc(OCCOCCn2ccnc2)c(Br)c1	0.0158 µM (active)	
Cn1c(=S)c2[nH]c(SCCN3CCCC3)nc2n(C)c1=O		57% [at 11.4 µM]
CCOC(=O)c1c(C)n(C)c2ccc(OC)c(NS(=O)(=O)c3ccc(Cl)s3)c12	0.282 µM (active)	
COc1cccc(CC(C(=O)Nc2cc(C)ccc2C)c2nn[nH]n2)c1OC (configuration not stated)	11.2 µM (active)	
Cc1nn(-c2ccccc2)c2c1C(c1ccc(O)c(O)c1)N1C(=N2)C(Nc2ccccc2)=Nc2ccccc21 (configuration not stated)	3.16 µM (active)	

SMILES	AC50	activity, negative = inhibition
CNc1cc(OC)c(C(=O)N[C@@H]2CCN(Cc3ccccc3)[C@H]2C)cc1Cl	inactive	
Cc1oc(-c2cccc(Cl)c2)[n+]([O-])c1C	inactive	
COc1ccc2[nH]cc(CCNc3ncncc3-c3ccccc3OC)c2c1	0.0794 µM (active)	
COc1ccc(CNC(C)(C)C)cc1Cl	inactive	
CC(=O)N1N=C(c2cccc([N+](=O)[O-])c2)OC1c1ccc(Cl)cc1Cl (configuration not stated)	0.447 µM (active)	
CN(C)CCn1nnnc1SCC1=C(C(=O)O)N2C(=O)[C@@H](NC(=O)Cc3csc(N)n3)[C@@H]2SC1		16.7% [at 25.6 µM]
CN(C)c1ccc(/C=C2\SC(=S)N(Nc3ncc(C(F)(F)F)cc3Cl)C2=O)cc1	20 µM (active)	
COc1cc(C2C(C#N)=C(N)N(Nc3ccccc3)C3=C2C(=O)CC(C)(C)C3)ccc1OCc1ccccc1 (configuration not stated)	6.31 µM (active)	
CO[C@H]1COC(=O)C/C=C\[C@H](C)[C@H](OC)COC(=O)[C@@H](C)COC(=O)C/C=C\[C@@H]1C		-8.22% [at 11.4 µM] and -6.35% [at 11.4 µM]
CNC(=O)c1c(I)c(C(=O)NCC(=O)Nc2c(I)c(C(=O)O)c(I)c(C(=O)NCCO)c2I)c(I)c(N(C)C(C)=O)c1I		-35.8% [at 25.6 µM]
COc1ccc(-n2c(=O)c(-c3ccc(Cl)cc3)nc3cncnc32)cc1	inactive	
CCCOc1ccc(/C=C/C(=O)Nc2ccc([N+](=O)[O-])cc2C)cc1OC	3.98 µM (active)	
N#Cc1ccc(C(=O)Nc2ccc(N3CCN(C(=O)c4ccco4)CC3)cc2)c(F)c1	inactive	
O=C(c1cnccn1)N1CCC2(CC1)CN(c1ccccn1)C2	inactive	
O=c1cnc2cnc(N3CCOCC3)nc2n1Cc1ccc(F)cc1	3.98 µM (active)	
O=c1c(-c2ccccc2)nc2cnc(N3CCNCC3)nc2n1-c1ccccc1	inactive	
CN(C)C(=O)c1ccc(-c2nc(NCc3cccs3)c3ccccc3n2)cc1	10 µM (active)	
COC(=O)C/C=C\[C@@H](C)[C@@H](/C=N\O[C@@H](C)CN1CCCc2nc(C)c(C)cc21)NS(=O)(=O)c1ccc(C)cc1		-27.4% [at 11.4 µM]
O=S(=O)(N/N=C/c1ccc2c(c1)OCCO2)c1ccc(Cl)cc1	2.82 µM (active)	
O=C(NCc1ccccc1)c1onc(CSc2ccc(F)cc2)c1C(=O)NCCCN1CCOCC1	12.6 µM (active)	
COC(=O)[C@@]1(Cc2ccccc2)[C@H]2c3cc(C(=O)N4CCCC4)n(C)c3C[C@H]2CN1C(=O)c1ccccc1	3.98 µM (active)	
Cc1ccc(-n2c(=O)[nH]cc(C(=O)N3CCc4ccccc43)c2=O)cc1	inactive	
CN(C)C(=O)c1ccc(-c2cncnc2NCc2cccnc2)cc1	2.51 µM (active)	
Oc1ccccc1-c1cc(-c2ccccc2)no1	7.94 µM (active)	
C=CC(C)(C)c1[nH]c2ccccc2c1C1=C(O)C(=O)C(c2c[nH]c3c(CC=C(C)C)cccc23)=C(O)C1=O	1.26 µM (active)	
N[C@@H](Cc1c[nH]c2ccccc12)C(=O)O	inactive	

SMILES	AC50	activity, negative = inhibition
N#Cc1nc(-c2ccc(OCc3ccccc3)cc2)oc1NCCN1CCOCC1	5.62 µM (active)	
Cc1onc(-c2ccccc2Cl)c1C(=O)Nc1nnc(Cc2ccc(Cl)cc2)s1	15.8 µM (active)	
COc1ccc2oc(=O)c(C(=O)Oc3ccc(NC(C)=O)cc3)cc2c1	15.8 µM (active)	
CN1CCN(NC(=O)CN2C(=O)/C(=C/c3c(Cl)cccc3Cl)SC2=S)CC1	4.47 µM (active)	
N=C(N)[C@H](N=Nc1ccccc1)C(N)=O		-26.2% [at 11.4 µM]
Cc1cc(C(C)(C)C)cc(C)c1CC1=NCCN1		-32.4% [at 25.6 µM]
COc1ccc(-n2c(-c3cnccn3)n[nH]c2=S)cc1	inactive	
CS(=O)(=O)N1CCC[C@@]2(CCN(C(=O)Nc3cccc(F)c3)C2)C1	inactive	
FC(F)(F)c1ccccc1-c1cncnc1NCc1cccnc1	2.51 µM (active)	
Cc1c(C)n(C(=O)CN2CCC(C)CC2)c2ccccc12	3.55 µM (active)	
O=C(NCc1ccccn1)c1cc(-c2ccccc2Cl)on1	14.1 µM (active)	
Cc1ccccc1OCC(=O)Nc1sc(C(=O)Nc2cccc(C)c2C)c(C)c1C#N	inactive	
O=C(c1cccs1)n1nc(-c2ccc(Cl)cc2)nc1NCc1ccco1	14.1 µM (active)	
COC(=O)c1sccc1NC(=O)c1cc(-c2cc(C)ccc2C)nc2ccccc12	2.51 µM (active)	
O=C1C2CCCN2C(c2ccccc2F)N1c1ccc(Cl)cc1 (configuration not stated)	25.1 µM (active)	
C[N+](C)(C)CC(=O)O	inactive	
CN(C)C(=O)c1ccc(-c2ccc3ncnc(N4CCOCC4)c3c2)cc1	inactive	
Cc1sc2nc(SCc3nc(-c4cccs4)no3)n(-c3ccccc3)c(=O)c2c1C	inactive	
CO[C@H]1COC(=O)C/C=C\[C@H](C)[C@@H](OC)COC(=O)[C@H](C)COC(=O)C/C=C\[C@@H]1C		9.22% [at 11.4 µM]
O=C(c1cnccn1)N1CCC2(CC1)CCN(c1ccccn1)CC2	inactive	
NCCCCC(=O)O	inactive	
CCC(=O)OCC(=O)[C@@]1(OC(=O)CC)[C@H](C)C[C@@H]2[C@H]3CCC4=CC(=O)C=C[C@]4(C)[C@]3(Cl)[C@@H](O)C[C@@]21C	inactive	
COc1cccc(-c2ccc3ncnc(NCc4ccc(OC)cc4OC)c3c2)c1	10 µM (active)	
O=C(Nc1nc2ccccc2n1Cc1ccccc1)c1ccc(COc2ccccc2[N+](=O)[O-])o1	1.26 µM (active)	

Source: PubChem BioAssay AID1851 (National Center for Advancing Translational Sciences (NCATS), 2009)
